T cruzi growth-1 – T. cruzi proliferation inhibition. T. cruzi beta-gal in NIH3T3, GalScreen luminescence, 90 h. inhibition, % at 8.34 µM. 77,000 tested, 5.9% active;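 active = mean inhibition above about 93%, with at least 55% of replicates each passing it, limit read from the data, passing the limit was not always enough; inconclusive = only one of those two conditions holds; inactive = neither condition holds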
C diff HTS – inhibitors of Clostridium difficile growth; Clostridium difficile clinical isolate growth, OD600, 24 h; hits give low values; growth activity, negative = inhibition, % at 16 µg/mL (by protocol); 86,000 tested, 0.25% active; AID 1259249;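 active = mean growth activity at or below -80% and every replicate also at or below -80%; inconclusive = mean at or below -80% but some replicate above -80%; inactive = mean growth activity above -80%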;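 also: 0% = DMSO wells and -100% = levofloxacin 16 µg/mL wells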
Pf Dd2 growth – P. falciparum Dd2 growth inhibition; AID 1159554; 94,000 tested, 2.3% active; activity change, % at 10 µM; SYBR Green, 72 h; hits give low values; in the data active = activity change below about -80%; inconclusive = no clear call, values can overlap the other calls
T cruzi growth-2 – inhibitors of T. cruzi proliferation | shares compounds with T cruzi growth-1 | T. cruzi beta-gal in NIH3T3, GalScreen luminescence, 90 h | inhibition, % at 8.35 µM | 5,600 tested, 72% active | AID 651739;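 active = mean replicate inhibition above about 95% and at least 55% of replicates individually reaching it, limit read from the data; inconclusive = only one of the two criteria is met; inactive = neither criterion is met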
T cruzi growth-3 – Trypanosoma cruzi proliferation inhibition; shares compounds with T cruzi growth-1; T. cruzi beta-gal in NIH3T3, GalScreen luminescence, 90 h; 5,600 tested, 21% active; inhibition, % at 2.09 µM;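 active = mean inhibition above about 95%, with at least 55% of replicates also reaching it, limit read from the data; inconclusive = meets just one of the two conditions; inactive = meets neither condition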;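 also: plate controls were neutral control median for no effect and positive control median for full effect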
NIH3T3 tox – cytotoxicity in mouse NIH/3T3 fibroblasts; shares compounds with T cruzi growth-1; NIH/3T3 viability, CellTiter-Glo ATP luminescence, 90 h; cytotoxicity (signal decrease), % at 8.35 µM; 5,600 tested, 14% active; AID 651742;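 active = mean signal decrease across replicates above about 35% based on untreated-well scatter, with enough replicates individually passing, limit read from the data; inconclusive = no rule stated though some were filed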;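 also: 0% = median of neutral control wells and 100% = median of positive control wells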
NIH3T3 tox 2 – cytotoxicity in mouse NIH/3T3 fibroblasts. NIH/3T3 viability, CellTiter-Glo ATP luminescence, 90 h. shares compounds with T cruzi growth-1. 5,600 tested, 56% active. inhibition, % at 24.9 µM;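 active = mean loss of cell viability signal at or above a set limit, and enough replicates individually reaching it; inconclusive = meets only the mean limit or only the replicate share; inactive = meets neither condition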;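 also: 0% = median of neutral control wells and 100% = median of positive control wells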
Starred values were filed as active, the others as inactive; ? = inconclusive; . = no result given. Shown are actives, neighbours in structure and some others; about 6.7% of the full set was active somewhere.

SMILES	T cruzi growth-1	C diff HTS	Pf Dd2 growth	T cruzi growth-2	T cruzi growth-3	NIH3T3 tox	NIH3T3 tox 2
Cc1noc(C)c1NC(=O)N(C)C[C@@H]1Oc2c(NS(C)(=O)=O)cccc2C(=O)N([C@@H](C)CO)C[C@H]1C	52	1	-13	.	.	.	.
CN1C[C@@H]2[C@H](c3ccccc31)[C@H](CO)N2C(=O)Nc1ccccc1	9	11	0	.	.	.	.
C[C@H]1CN([C@@H](C)CO)C(=O)CCCn2cc(nn2)CO[C@H]1CN(C)Cc1cccnc1	-10	.	-3	.	.	.	.
CCN1[C@H](C(=O)N[C@H](C)c2ccccc2)[C@@H](CO)[C@@H]2Cn3c(ccc(-c4cccc(F)c4)c3=O)[C@@H]21	76	2	-9	.	.	.	.
COCC(=O)N(C)C[C@@H]1[C@H](c2ccc(-c3cccnc3)cc2)[C@@H](CO)N1C(C)=O	100*	0	5	-70	-21	-30	-27
C[C@@H]1CN([C@H](C)CO)S(=O)(=O)c2ccc(C#CC3CC3)cc2O[C@H]1CN(C)Cc1ccccn1	110*	-8	-28	76	-3	102*	76*
Cc1ccc(S(=O)(=O)NCC[C@@H]2CC[C@@H](NC(=O)c3cccc(F)c3)[C@H](CO)O2)cc1	-19	.	-1	.	.	.	.
N#Cc1cccc(-c2ccc([C@@H]3[C@H](CO)N4CCCCN(C(=O)Nc5ccccc5)C[C@@H]34)cc2)c1	98*	37	-17	108*	88	36*	106*
C[C@H]1CN([C@@H](C)CO)C(=O)c2cccc(NC(=O)Nc3cccc4ccccc34)c2O[C@H]1CN(C)C(=O)Nc1ccccc1	102*	-7	-12	?	65	-17	8
CN(C)C(=O)c1ccc(-c2ccc([C@H]3[C@H](CO)N4CCCCN(C(=O)C5CCC5)C[C@@H]34)cc2)cc1	100*	-9	-27	95*	90	7	42*
Cc1ccc(S(=O)(=O)N2C[C@@H](O)COC[C@@H]3O[C@@H](CC(=O)N[C@@H]4CCN(Cc5ccccc5)C4)CC[C@H]32)cc1	63	.	-9	.	.	.	.
COc1ccc2c3c(n(C)c2c1)[C@@H](CO)NCC31CCN(Cc2ccc(F)cc2)CC1	.	.	13	.	.	.	.
COc1ccc2c3c([nH]c2c1)[C@@H](CO)N(C(=O)CC1CC1)CC31CCN(Cc2cncnc2)CC1	.	.	48	.	.	.	.
COc1cccc(C#Cc2cnc3c(c2)C(=O)N([C@@H](C)CO)C[C@@H](C)[C@@H](CN(C)C(=O)C2CCCCC2)O3)c1	57	3	0	.	.	.	.
COc1ccccc1NC(=O)N[C@H]1CC[C@@H](CCn2cc(-c3ccccc3OC)nn2)O[C@H]1CO	113*	5	-3	69	41	-13	9
C[C@H]1CN([C@@H](C)CO)S(=O)(=O)c2ccc(-c3cccc(F)c3)cc2O[C@@H]1CN(C)S(=O)(=O)c1ccc(F)cc1	127*	3	-12	105*	104*	57*	38*
O=C(C[C@H]1CC[C@H]2[C@@H](COC[C@H](O)CN2C(=O)Nc2cc(Cl)cc(Cl)c2)O1)N1CCCCC1	99*	.	-13	109*	39	11	20
C[C@@H]1CN([C@@H](C)CO)C(=O)c2cc(NC(=O)Cc3ccccc3)ccc2O[C@H]1CN(C)Cc1ccc(-c2ccccc2)cc1	-11	-4	4	.	.	.	.
COc1ccccc1S(=O)(=O)N[C@H]1CC[C@H](CCNC(=O)C2CCC2)O[C@@H]1CO	.	0	11	.	.	.	.
C[C@@H]1CN([C@H](C)CO)C(=O)c2cc(/C=C/c3ccccc3)cnc2O[C@H]1CN(C)C(=O)Cc1cccnc1	.	1	-17	.	.	.	.
CCCNC(=O)C[C@H]1CC[C@H]2[C@@H](COC[C@H](O)CN2C(=O)Nc2cccc(Cl)c2)O1	.	50	-15	.	.	.	.
COc1ccc2c3c(n(C)c2c1)[C@H](CO)N(C(=O)C1CCCC1)CC31CCN(C(=O)CN(C)C)CC1	.	0	-63	.	.	.	.
Cc1ccccc1-c1ccc2c(c1)O[C@@H](CN(C)C(=O)Nc1ccc(C(F)(F)F)cc1)[C@@H](C)CN([C@@H](C)CO)S2(=O)=O	92	20	-75	.	.	.	.
C/C=C/c1ccc([C@@H]2[C@@H](CO)N3CCCCN(C(=O)Nc4ccccc4F)C[C@H]23)cc1	39	0	-8	.	.	.	.
C[C@@H]1CN([C@H](C)CO)S(=O)(=O)c2ccc(/C=C/c3ccccc3)cc2O[C@H]1CN(C)Cc1ccccc1	87	6	-31	.	.	.	.
SMILES	T cruzi growth-1	C diff HTS	Pf Dd2 growth	T cruzi growth-2	T cruzi growth-3	NIH3T3 tox	NIH3T3 tox 2
O=C(C1CC1)N1C[C@H]2[C@@H](c3ccccc31)[C@H](CO)N2S(=O)(=O)c1ccccc1	22	6	1	.	.	.	.
O=S(=O)(c1ccccc1F)N1CC[C@@H]2[C@@H](CO)Nc3ccc(-c4cccc(F)c4)cc3[C@@H]21	29	-2	13	.	.	.	.
N#C[C@@H]1[C@@H](c2ccc(C3=CCCCC3)cc2)[C@H](CO)N1C(=O)NC1CCCC1	.	4	-80	.	.	.	.
C[C@@H]1CCCCO[C@H](CN(C)S(=O)(=O)c2ccc(F)cc2)[C@H](C)CN([C@H](C)CO)C(=O)c2cc(NC(=O)Nc3cccc4ccccc34)ccc2O1	101*	-5	-79	104*	108*	-12	15
N#Cc1cccc(-c2ccc([C@H]3[C@H](CO)N4CCCCN(C(=O)Nc5ccccc5)C[C@@H]34)cc2)c1	99*	31	-9	110*	64	46*	106*
C[C@@H]1CN([C@@H](C)CO)C(=O)c2cccc(NC(=O)Nc3ccc(F)cc3)c2O[C@H]1CN(C)Cc1ccccc1	47	-14	-49	.	.	.	.
C[C@H](CO)N1C[C@H](C)[C@@H](CN(C)C(=O)NC2CCCCC2)Oc2ccc(NS(=O)(=O)c3ccc(F)cc3)cc2CC1=O	-10	1	-10	.	.	.	.
COc1ccccc1C#Cc1ccc([C@@H]2[C@H]3CN(S(C)(=O)=O)CCCCN3[C@H]2CO)cc1	94	-3	-4	.	.	.	.
C[C@H](CO)N1C[C@H](C)[C@@H](CN(C)Cc2ccc(C(F)(F)F)cc2)Oc2ccc(NC(=O)Cc3cn(C)c4ccccc34)cc2C1=O	118*	1	-22	107*	13	6	14

Screens: PubChem BioAssay, Broad Institute
